The source holds several records for some structures; these can differ, active in one and inactive in another. Calls of active or inactive are those of the source. The calls were made as follows: active = hit-call score of the fitted dose curve at least 0.9, where 1 is the maximum; inactive = score below 0.9.
Legend:
[1] = ATG_CRE_CIS: Attagene CIS-FACTORIAL HepG2 Assay for human cAMP Responsive Element (CRE) binding protein 3 (AID 2282926); conditions: HepG2 CRE cis-reporter, Attagene multiplexed mRNA; actives raise or lower the signal
How it was run: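 Multiplexed transcription-unit reporters transfected into HepG2; 24 h dosing; RT-PCR/capillary electrophoresis fluorescence read-out; bidirectional fit vs DMSO.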

[2] = biological target: CCAAT/enhancer-binding protein beta (Homo sapiens) (UniProt P17676); assay: ATG_C_EBP_CIS: Attagene CIS-FACTORIAL HepG2 Assay for human CCAAT/Enhancer Binding Protein (C/EBP) beta (AID 2282927); conditions: HepG2 Attagene cis-factorial transcription factor reporter; actives raise or lower the signal
How it was run: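 Endogenous C/EBPb-driven reporter transcripts measured in transfected human HepG2 cells at 24 h via RT-PCR and capillary electrophoresis of labelled fragments. Activity fitted in both directions relative to DMSO baseline.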

[3] = ATG_CMV_CIS: Attagene CIS-FACTORIAL HepG2 Assay for human CMV (Internal Marker) (AID 2282928); conditions: HepG2 CMV promoter reporter, transcription factor profiling; actives raise or lower the signal;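 also: endpoint acts as a background internal control marker rather than a target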
How it was run: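 After transient transfection of HepG2 with reporter transcription units driven by cis-regulatory promoters, cells receive test chemical for 24 h. Labeled reporter amplicons, digested with HpaI, are sized and quantified by capillary electrophoresis against DMSO.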

[4] = ATG_DR4_LXR_CIS: Attagene CIS-FACTORIAL HepG2 Assay for human Liver X Receptor (LXR), DR4 submotif (AID 2282929); conditions: HepG2 Attagene DR4 cis-reporter, mRNA transcription; actives raise or lower the signal
How it was run: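 HepG2, transient MRTU transfection, cis-element (DR4) promoter; 24 h compound exposure; total RNA → oligo(dT) RT → PCR → 6-FAM primer extension → HpaI cut → CE. Gain/loss vs DMSO, bidirectional fit.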

[5] = biological target: Aryl hydrocarbon receptor (Homo sapiens) (UniProt P35869); assay: ATG_Ahr_CIS: Attagene CIS-FACTORIAL HepG2 Assay for human Aryl Hydrocarbon Receptor (Ahr) (AID 2282930); conditions: HepG2 AhR cis-factorial reporter transcription; actives raise or lower the signal
How it was run: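 Reporter mRNA levels, quantified by RT-PCR and fluorescent capillary electrophoresis, reflect endogenous AhR transcriptional activity in HepG2 cells carrying transfected cis-promoter reporter constructs. Readout at 24 h post-dose; gain or loss fitted against DMSO baseline.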

[6] = ATG_AP_1_CIS: Attagene CIS-FACTORIAL HepG2 Assay for human Activator Protein 1 (AP-1) (AID 2282931); conditions: HepG2 Attagene cis-factorial AP-1 reporter mRNA; actives raise or lower the signal
How it was run: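 Transient MRTU transfection of HepG2 → 24 h chemical treatment → RNA isolation, RT-PCR, 6-FAM labelling, HpaI digest → capillary electrophoresis. Fit: bidirectional, DMSO negative control.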

[7] = ATG_AP_2_CIS: Attagene CIS-FACTORIAL HepG2 Assay for human Activator Protein 2 (AP-2) (AID 2282932); conditions: HepG2 AP-2 cis-reporter, Attagene transcription factor profiling; actives raise or lower the signal
How it was run: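 Step one: transient transfection of HepG2 with reporter transcription units. Step two: 24 h chemical exposure. Step three: RNA extraction, RT-PCR, labelled fragment analysis by capillary electrophoresis; DMSO serves as baseline.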

[8] = ATG_BRE_CIS: Attagene CIS-FACTORIAL HepG2 Assay for human Bone Morphogenetic Protein (BMP) Response Element (BRE) (AID 2282933); conditions: HepG2 BMP response element reporter, Attagene transcription factor profiling; actives raise or lower the signal
How it was run: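 Transient MRTU transfection of human HepG2 liver cells; 24 h compound treatment; total RNA isolated, reverse-transcribed, PCR-amplified, 6-FAM labelled, HpaI-cut, capillary electrophoresis. DMSO = negative control/baseline, bidirectional fit.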

[9] = biological target: Transcription factor E2F1 (Homo sapiens) (UniProt Q01094); assay: ATG_E2F_CIS: Attagene CIS-FACTORIAL HepG2 Assay for human E2F Transcription Factor 1 (AID 2282935); conditions: HepG2 Attagene cis-reporter, E2F reporter RNA transcripts; actives raise or lower the signal
How it was run: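 Total RNA from 24 h-treated, reporter-transfected HepG2 cells undergoes DNase I treatment, oligo(dT) reverse transcription, PCR and 6-FAM primer extension before capillary electrophoresis.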

[10] = ATG_E_Box_CIS: Attagene CIS-FACTORIAL HepG2 Assay for human Enhancer Box (E-box) (AID 2282936); conditions: HepG2 E-box cis-reporter transcription, actives raise or lower the signal
How it was run: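 DMSO served as negative control and baseline for bidirectional fitting. Human hepatoma HepG2 cells, transiently transfected with cis-reporter constructs, were dosed 24 h; reporter mRNA read by RT-PCR and capillary electrophoresis.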

[11] = ATG_M_61_CIS: Attagene CIS-FACTORIAL HepG2 Assay for M61 Transcription Factor (Internal Marker) (AID 2282937); conditions: HepG2 Attagene CIS-FACTORIAL M61 internal marker reporter; actives raise or lower the signal
How it was run: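 Human liver HepG2, transient MRTU transfection (cis promoter elements), 24 h compound. Total RNA → oligo(dT) RT → PCR → FAM label → HpaI → CE. Internal background marker; bidirectional fitting, DMSO = baseline.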

[12] = ATG_EGR_CIS: Attagene CIS-FACTORIAL HepG2 Assay for human Early Growth Response 1 (EGR1) (AID 2282938); conditions: HepG2 Attagene CIS-FACTORIAL EGR reporter mRNA; actives raise or lower the signal
How it was run: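 Transient transfection of human HepG2 with multiple cis-regulated reporter units, chemical exposure 24 h, total RNA isolated. Reverse transcription, PCR, fluorescent labelling and capillary electrophoresis quantify reporter transcripts; activity fitted bidirectionally against DMSO.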

[13] = ATG_Ets_CIS: Attagene CIS-FACTORIAL HepG2 Assay for human Erythroblast Transformation Specific (ETS) (AID 2282941); conditions: HepG2 ETS cis-reporter transcription, actives raise or lower the signal
How it was run: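 Human HepG2 hepatoma cells were transiently transfected with promoter-driven reporter constructs and treated for 24 hours. Reporter transcripts were quantified by RT-PCR with fluorescent primer extension; bidirectional curve fitting used DMSO as reference.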

[14] = biological target: Hepatocyte nuclear factor 3-beta (Homo sapiens) (UniProt Q9Y261); assay: ATG_FoxA2_CIS: Attagene CIS-FACTORIAL HepG2 Assay for human Forkhead box A2 (FOXA2) (AID 2282942); conditions: HepG2 cis-reporter transcription factor activity, 24 h; actives raise or lower the signal
How it was run: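 Transient MRTU transfection of HepG2 liver cells; 24 h treatment; total RNA → oligo(dT) RT → PCR → FAM primer extension → HpaI cut → CE. Bidirectional fit vs DMSO.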

[15] = ATG_FoxO_CIS: Attagene CIS-FACTORIAL HepG2 Assay for human Forkhead box O (FoxO) (AID 2282943); conditions: HepG2 Attagene cis-reporter, FoxO element, mRNA; actives raise or lower the signal
How it was run: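 Endogenous transcription factor activity read from multiplexed cis-promoter reporter transcripts in transiently transfected HepG2, 24 h after dosing. Reporter RNA measured via RT-PCR plus capillary electrophoresis of FAM-labeled products; gain or loss relative to DMSO.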

[16] = ATG_GATA_CIS: Attagene CIS-FACTORIAL HepG2 Assay for human GATA Binding Protein (AID 2282944); conditions: HepG2 GATA cis-element reporter, Attagene multiplex mRNA; actives raise or lower the signal
How it was run: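 Transient MRTU transfection, HepG2, 24 h compound exposure. Total RNA → oligo(dT) RT → PCR → 6-FAM primer extension → HpaI cut → CE. Bidirectional fit vs DMSO.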

[17] = ATG_GLI_CIS: Attagene CIS-FACTORIAL HepG2 Assay for human Zinc Finger Protein GLI1 (AID 2282945); conditions: HepG2, Attagene cis-factorial reporter mRNA, GLI element; actives raise or lower the signal
How it was run: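 Bidirectional curve fits relative to DMSO, using reporter mRNA levels from RT-PCR plus capillary electrophoresis. Cells were HepG2 transiently carrying cis-regulated reporter constructs, harvested 24 h after dosing.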

[18] = biological target: Retinoic acid receptor alpha (Homo sapiens) (UniProt P10276); assay: ATG_DR5_RAR_CIS: Attagene CIS-FACTORIAL HepG2 Assay for human Retinoic Acid Receptor Alpha (RARE), DR5 submotif (AID 2282934); conditions: HepG2 Attagene cis-factorial RARE DR5 reporter, mRNA; actives raise or lower the signal;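 as to AC50: reporter responds to endogenous RAR alpha beta and gamma in HepG2 not RARA alone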
How it was run: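 Reporter transcripts from a DR5-regulated unit, measured via RT-PCR plus capillary electrophoresis, reflect endogenous RAR activity in transiently transfected human HepG2 liver cells. Exposure lasted 24 h; gain or loss of signal scored against DMSO.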

[19] = ATG_M_19_CIS: Attagene CIS-FACTORIAL HepG2 Assay for M19 Transcription Factor (Internal Marker) (AID 2282939); conditions: HepG2 Attagene CIS-FACTORIAL M19 internal marker reporter; actives raise or lower the signal
How it was run: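 Transfect HepG2 with MRTU reporter library → dose chemical, 24 h → isolate total RNA, reverse-transcribe with oligo(dT) → PCR, 6-FAM label, HpaI cut (2 h, 37 C) → capillary electrophoresis. Bidirectional fit vs DMSO.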

[20] = ATG_ERE_CIS: Attagene CIS-FACTORIAL HepG2 Assay for Estrogen Response Element (ERE) (AID 2282940); conditions: HepG2 ERE cis-reporter, Attagene RNA transcript; actives raise or lower the signal
How it was run: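 Transient MRTU transfection of human HepG2; cis-element promoters; 24 h dosing; total RNA → RT (oligo dT) → PCR → 6-FAM primer extension → HpaI digest → CE fluorescence. Bidirectional fit, DMSO baseline.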

Measured: AC50

CCAAT/enhancer-binding protein beta (Homo sapiens), sequence (P17676 whole entry, looked up, the tested form may be a part): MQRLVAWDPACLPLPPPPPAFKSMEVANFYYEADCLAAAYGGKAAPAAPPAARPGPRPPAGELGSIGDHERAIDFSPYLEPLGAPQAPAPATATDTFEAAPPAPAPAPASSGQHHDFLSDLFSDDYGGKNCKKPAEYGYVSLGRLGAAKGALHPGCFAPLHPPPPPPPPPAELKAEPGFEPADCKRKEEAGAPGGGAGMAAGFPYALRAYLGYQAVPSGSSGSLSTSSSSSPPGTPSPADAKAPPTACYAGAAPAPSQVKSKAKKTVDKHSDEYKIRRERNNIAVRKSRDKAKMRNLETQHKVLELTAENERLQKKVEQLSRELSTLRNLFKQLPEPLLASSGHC
Hepatocyte nuclear factor 3-beta (Homo sapiens), sequence (Q9Y261 whole entry, looked up): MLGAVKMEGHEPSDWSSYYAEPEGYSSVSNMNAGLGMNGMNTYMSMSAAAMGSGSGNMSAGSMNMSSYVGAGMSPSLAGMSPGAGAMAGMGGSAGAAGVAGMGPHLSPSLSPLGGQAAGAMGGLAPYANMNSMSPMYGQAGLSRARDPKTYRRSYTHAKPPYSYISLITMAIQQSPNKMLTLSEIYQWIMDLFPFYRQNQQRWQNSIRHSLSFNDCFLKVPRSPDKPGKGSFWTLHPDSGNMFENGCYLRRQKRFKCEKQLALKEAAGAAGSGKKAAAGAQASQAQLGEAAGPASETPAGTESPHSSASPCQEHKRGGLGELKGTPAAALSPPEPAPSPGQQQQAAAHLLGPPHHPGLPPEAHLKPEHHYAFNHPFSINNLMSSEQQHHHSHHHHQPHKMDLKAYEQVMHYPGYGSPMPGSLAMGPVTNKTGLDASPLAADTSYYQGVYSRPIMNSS
Retinoic acid receptor alpha (Homo sapiens), sequence (P10276 whole entry, looked up): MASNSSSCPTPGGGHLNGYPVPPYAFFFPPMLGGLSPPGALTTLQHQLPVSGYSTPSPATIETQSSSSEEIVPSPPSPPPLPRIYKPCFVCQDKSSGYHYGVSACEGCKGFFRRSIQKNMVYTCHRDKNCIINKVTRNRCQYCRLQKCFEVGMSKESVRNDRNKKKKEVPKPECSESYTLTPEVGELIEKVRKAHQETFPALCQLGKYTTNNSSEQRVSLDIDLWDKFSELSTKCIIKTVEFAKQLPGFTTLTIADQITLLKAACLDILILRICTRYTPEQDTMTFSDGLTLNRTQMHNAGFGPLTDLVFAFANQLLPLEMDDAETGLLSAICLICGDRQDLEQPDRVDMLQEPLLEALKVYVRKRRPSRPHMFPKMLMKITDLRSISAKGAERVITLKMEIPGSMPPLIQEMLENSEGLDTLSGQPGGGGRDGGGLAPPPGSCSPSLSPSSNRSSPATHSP
Transcription factor E2F1 (Homo sapiens), sequence (Q01094 whole entry, looked up): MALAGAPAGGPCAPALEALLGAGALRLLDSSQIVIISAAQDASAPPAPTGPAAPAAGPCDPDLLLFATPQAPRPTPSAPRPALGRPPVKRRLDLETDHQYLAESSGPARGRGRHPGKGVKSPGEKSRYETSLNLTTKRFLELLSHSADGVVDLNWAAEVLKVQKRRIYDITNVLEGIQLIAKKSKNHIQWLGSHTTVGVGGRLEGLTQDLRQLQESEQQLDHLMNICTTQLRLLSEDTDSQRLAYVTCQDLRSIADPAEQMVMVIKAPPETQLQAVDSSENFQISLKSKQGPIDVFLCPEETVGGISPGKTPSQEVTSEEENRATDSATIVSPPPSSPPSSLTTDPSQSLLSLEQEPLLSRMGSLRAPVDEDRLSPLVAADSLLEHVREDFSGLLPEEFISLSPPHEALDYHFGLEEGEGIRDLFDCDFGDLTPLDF
Aryl hydrocarbon receptor (Homo sapiens), sequence (P35869 whole entry, looked up): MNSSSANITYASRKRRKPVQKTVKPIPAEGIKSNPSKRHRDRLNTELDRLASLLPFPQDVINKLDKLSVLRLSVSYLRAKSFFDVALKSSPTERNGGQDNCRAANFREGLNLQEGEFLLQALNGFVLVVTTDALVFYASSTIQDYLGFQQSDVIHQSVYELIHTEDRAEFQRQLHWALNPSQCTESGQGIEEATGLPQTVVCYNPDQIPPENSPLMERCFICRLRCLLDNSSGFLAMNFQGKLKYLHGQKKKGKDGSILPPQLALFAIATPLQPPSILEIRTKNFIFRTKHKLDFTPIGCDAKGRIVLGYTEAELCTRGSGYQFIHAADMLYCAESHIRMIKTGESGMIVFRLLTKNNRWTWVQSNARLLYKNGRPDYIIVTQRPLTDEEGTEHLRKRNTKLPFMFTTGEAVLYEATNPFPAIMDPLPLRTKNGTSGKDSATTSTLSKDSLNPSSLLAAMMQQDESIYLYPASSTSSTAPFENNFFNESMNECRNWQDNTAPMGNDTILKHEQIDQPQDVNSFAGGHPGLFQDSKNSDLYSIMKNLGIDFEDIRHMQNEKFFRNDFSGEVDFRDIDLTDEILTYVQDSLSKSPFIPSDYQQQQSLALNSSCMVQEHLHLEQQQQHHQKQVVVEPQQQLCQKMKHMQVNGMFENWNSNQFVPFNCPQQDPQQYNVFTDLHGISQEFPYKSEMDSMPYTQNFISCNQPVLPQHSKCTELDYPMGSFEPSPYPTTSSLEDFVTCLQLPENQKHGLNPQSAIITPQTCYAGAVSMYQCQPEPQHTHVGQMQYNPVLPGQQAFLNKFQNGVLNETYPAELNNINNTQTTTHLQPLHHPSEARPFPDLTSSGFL

Cc1ncc(CO)c(CO)c1O
inactive: [1] | [2] | [3] | [4] | [5] | [6] | [7] | [8] | [9] | [10] | [11] | [12] | [13] | [14] | [15] | [16] | [17]

C[C@]12CC[C@@H]3c4ccc(O)cc4CC[C@H]3[C@@H]1CCC2=O
inactive: [2] | [3] | [4] | [6] | [7] | [8] | [9] | [10] | [11] | [12] | [13] | [14] | [15] | [16] | [17]
active: [6] 24.5 µM

CC[C@@H]1C[C@H](N(Cc2cc(C(F)(F)F)cc(C(F)(F)F)c2)C(C)=O)c2cc(C(F)(F)F)ccc2N1C(=O)OC(C)C
inactive: [2] | [3] | [4] | [5] | [6] | [7] | [8] | [9] | [10] | [11] | [12] | [19] | [20] | [13] | [14] | [15] | [16] | [17]
active: [18] 0.362 µM

CC(O)CC(C)(C)O (stereo unspecified)
inactive: [2] | [3] | [4] | [5] | [6] | [7] | [8] | [18] | [9] | [10] | [11] | [12] | [13] | [14] | [15] | [16] | [17]
active: [7] 0.0125 µM | [15] 0.0124 µM

O=C1c2ccccc2C(=O)N1CCc1noc(-c2ccc(CN3CCCCCC3)s2)n1
inactive: [2] | [3] | [5] | [7] | [9] | [10] | [11] | [12] | [19] | [20] | [13] | [14] | [15] | [16] | [17]
active: [4] 84.5 µM | [6] 24.7 µM | [8] 56.6 µM

Cc1ccc(C(C)C)cc1
inactive: [2] | [3] | [4] | [5] | [6] | [7] | [8] | [9] | [10] | [11] | [12] | [20] | [13] | [14] | [15] | [16] | [17]

— PubChem BioAssay (EPA / NIEHS)
